Hit rate of the full screen: of about 53,000 compounds, about 900 (1.7%) showed an effect of 50% or more. What follows is part of a selection rich in strong results, with near analogues and random picks from the rest.
These molecules were tested on Mycobacterium tuberculosis (assay: Cornell - Phenotypic assay to identify agents that inhibit growth of Mycobacterium tuberculosis). Details: 10 mM as filed; unlikely as a test dose.
Assay type: functional
Set-up: scale not given: direction of the effect not stated beside the values

Compound	Percent Effect [%]
Cc1nc(C)c(C(=O)N2CCc3cc(F)ccc3C2C)o1 (configuration not stated)	-6.74
CCOC1Sc2nnc(C)n2N=C1c1ccc(F)cc1 (configuration not stated)	27.03
Cc1[nH]c2c(C)cccc2c1CC(=O)N(C)CCN(C)C.O=C(O)CC(O)(CC(=O)O)C(=O)O	27.37
Cc1nnc(-c2cccc(C#N)c2)n1C1CCN(C(C)C)C1=O (configuration not stated)	5.61
CC(C)COC(=O)N1CC(=O)N(Cc2ccc(Cl)cc2)CC(O)C1 (configuration not stated)	-5.11
COCC(=O)N1CCN(S(=O)(=O)c2cccs2)[C@H]2CS(=O)(=O)C[C@H]21	5.268
COc1ccccc1-c1cc(NC(=O)COCC2CC2)[nH]n1	43.6
CN1CCCC(c2cccc(-c3cccc(C(F)(F)F)c3)n2)C1 (configuration not stated)	30.4
COc1cc(C)nc(N2CCN(C(=O)c3ccn(C)c(=O)c3)CC2)n1	29.4
Cc1cccc2nc(CNC(=O)N3CCC(N4CC=CC4)C3)cn12 (configuration not stated)	20.26
CCc1c(C)sc(NC(=O)CN2CCN(CC)CC2)c1C(=O)OC	85.25
COc1cccc(OC2CN(C(=O)c3c(C)noc3C)C2)c1	10.7
O=C(NCc1ccc(Br)cc1)C1(O)CCSCC1	26.99
CN(CCN1CCOC1=O)CC(=O)Nc1cc(F)cc(F)c1	-4.563
CCC[C@H]1CN(c2nc(CO)cs2)C[C@@H]1NC(=O)C1(COC)CC1	20.53
Cc1cccc(SC2CCN(C(=O)CCCS(N)(=O)=O)CC2)c1	37.58
COCCn1ccc(=O)c(OCC(=O)Nc2ccc(Br)cc2)c1C	27.51
CC(=O)N1CCC[C@@H](NCc2ccc(F)cc2)[C@@H]1c1ccc(C)s1	1.669
COc1ccc(C(=O)N2CCOc3ccncc32)cc1	9.514
COc1ccc(CNCCn2c(C)nc3ccccc32)cc1O	-17.9
O=C(c1cncs1)N1CCc2[nH]nc(Nc3ccccc3)c2C1	58.68
CCc1noc(C(C)N2CCN(c3ccc(C#N)cn3)CC2)n1 (configuration not stated)	-10.8
CCOc1cccc2c1OCC(C(=O)NS(=O)(=O)c1ccc(C)s1)=C2	107.6
CCc1cnc(CN(C)C2CCN(CC3CCN(C(C)=O)CC3)C2)o1 (configuration not stated)	6.622
Cc1cc(N(C)Cc2ccsc2)n2nc(C)c(C)c2n1	80.58
COc1ccccc1OCC(=O)NS(=O)(=O)c1ccccc1Br	29.83

Compound	Percent Effect [%]
CNc1nc2c(s1)C(c1ccccc1F)CC(=O)N2 (configuration not stated)	-4.667
Cc1noc(-c2cnc(NCC3CCCO3)nc2-c2ccco2)c1C (configuration not stated)	34.64
CCc1ncc(CN2C[C@@H]3C[C@@H](O)CN3C[C@@H]2Cc2ccccc2)cn1	42.85
CCOC(=O)[C@H]1CNC[C@H]1C(=O)OCC.Cl	36.02
COc1cccc(CN(C)Cc2c(C)noc2C)c1OC	-9.272
Cn1cccc1CN(C(=O)CC(CC(=O)O)c1cccs1)C1CC1 (configuration not stated)	104.7
CNCc1cc(F)ccc1Oc1ccc(Cl)cc1	-16.87
COc1cc(C(=O)NS(=O)(=O)c2cccc(C#N)c2)ccc1C	15.37
CS(=O)(=O)NCCCNC(=O)c1cccc(-n2cccc2)c1	-24.26
Cc1cncc(C2CCN(Cc3ccncc3)CC2)n1	18.56
Clc1ccc(OCCNC2(c3ccc(Br)cc3)CCOCC2)cc1	68.56
CCOC1COC2(CCN(c3ccccn3)CC2)C1.O=C(O)C(F)(F)F (configuration not stated)	3.904
Fc1cccc(-c2cccc(N3CCC(NC4CCCOC4)CC3)c2)c1 (configuration not stated)	23.21
CC1CCCN(C(=O)c2cc(-c3ccco3)cs2)C1 (configuration not stated)	33.45
CCOc1ccc(NC(=O)NCCCN(C)S(C)(=O)=O)cc1C	30.17
N#Cc1ncn(CCC(=O)Nc2ccc(Cl)cc2F)n1	105.4
CC(C)c1ccc(C#N)c(N2CC(C)(C)[C@@](C)(O)C2)n1	23.89
CN1CCC(c2[nH]ncc2S(C)(=O)=O)CC1	6.792
O=C1C(n2nnc(-c3cccs3)n2)CCN1CC(F)(F)F (configuration not stated)	21.02
CCCn1cc(NC(=O)Nc2ccc(F)c(C(=O)NC)c2)cn1	69.43
COc1ccc(CN2CCN(c3ncc(Cl)cn3)CC2)cc1	15.9
Fc1cccc(Nc2nc(N3CCCC3)nc3c2CNCC3)c1	102.5
COCCNC1(c2ccc(Cl)cc2)CCOCC1	-43.32
CCOC1CCN(C(=O)c2c(Cl)c3ccccc3n2C)CC1	55.05
O=C(Cn1cc(Cl)cn1)NCCN1CCC(O)(c2ccc(F)cc2)CC1	36.23
Cc1nn(C)c(N(C)C)c1CNC(C)Cc1c(F)cccc1F (configuration not stated)	29.42

Compound	Percent Effect [%]
O=C(c1sccc1-n1cnnn1)N1CCC(Cc2ccccc2)CC1	28.81
Cn1ncc2c(NCCC34CCCN3CCC4)nc(C3CCCC3)nc21	10.87
N#Cc1cc2c(nc1O)CCCCC2	-24.16
O=C(c1ccc(F)cc1F)N(CC(F)(F)F)C1CCOCC1	37.88
CN(CC(O)C1CC1)C(=O)Nc1cc(F)cc(Br)c1 (configuration not stated)	5.584
N#Cc1nc(COc2ccc3c(c2)OCO3)oc1N1CCCC1	60.43
Cc1cccc(S(=O)(=O)N2C[C@@H]3C[C@@H](c4nnc(C)[nH]4)O[C@@H]3C2)c1	-10.6
O=C(COc1coc(CN2CCOCC2)cc1=O)c1ccc(Cl)cc1	4.659
Cn1cc(C2CCCN2C(=O)c2cn(-c3ccccc3)nn2)cn1 (configuration not stated)	-26.03
CS(=O)(=O)C1CCN(S(=O)(=O)c2ccc(F)c(F)c2)CC1	25.65
CC(=O)N1CCC[C@@H](NCc2cccc(F)c2)[C@@H]1c1ccc(C)s1.Cl	-22.92
COCCN1C[C@@H]2[C@@H](OC)CCN(S(=O)(=O)c3cccnc3)[C@@H]2C1.O=C(O)C(F)(F)F.O=C(O)C(F)(F)F	21.64
CCN(Cc1nc(Cc2ccccc2)no1)C1CC1	-4.646
CC(C)c1nc(N2CCC(N3CCCCCC3)CC2)c2cnn(C)c2n1	30.23
Cc1cnn(C2CN(Cc3nc(-c4cccnc4)no3)C2)c1	3.209
Cc1ccc(-c2nnc(CCC(=O)N3CCCC3c3ccc[nH]3)o2)cc1 (configuration not stated)	45.95
CCn1cc2c(n1)CN(Cc1ccc(C)o1)CC2COCC1CC1.O=C(O)C(F)(F)F (configuration not stated)	32.3
Cc1c(Cl)cccc1S(=O)(=O)N1CCC2(CC1)OCCS2	53.55
CC(=O)N1CCC(Cc2cnc(Nc3cc(C)on3)cn2)CC1	-2.54
CC(=O)NCC(=O)N1Cc2nccn2CC(Cn2cccn2)C1 (configuration not stated)	8.126
CN(C)C(=O)c1cn2cc(-c3ccccc3Cl)n(CC3CC3)c(=O)c2n1	8.491
Cc1cnn(Cc2ccc(NC(=O)N[C@@H]3C=C[C@H](CO)C3)cc2)c1	20.48
CCSc1nnc(N(CCC#N)CCC#N)s1	19.26
c1cc(-c2cscn2)cc(N2CCC(NCCc3cccs3)CC2)c1	60.71
COc1ccc(-c2nc(CN3CCCC(OC)C3)c(C)o2)c(F)c1 (configuration not stated)	56.05
Cc1ccccc1C(=O)N1C[C@@H](O)[C@H](N2CCOCC2)C1	51.24

Compound	Percent Effect [%]
CC(Cn1cccn1)NCc1nc(-c2ccc3c(c2)OCO3)no1 (configuration not stated)	3.313
Cc1nnc(CN2CCCC2c2ccsc2)o1 (configuration not stated)	14.43
CCn1cc(S(=O)(=O)NC(=O)CCc2c[nH]c3ccccc23)cn1	53.27
NC(=O)C1=NN2C(=NS(=O)(=O)c3ccccc32)N1	18.26
COc1cccc(CNCc2cccc(Cl)c2)c1O	2.888
O=C(c1cc(C2CC2)[nH]n1)N1CCN(Cc2ccsc2)CC1	6.464
CC1c2cc(F)ccc2CCN1C(=O)c1[nH]c(=O)[nH]c(=O)c1N (configuration not stated)	102.8
O[C@@H]1C[C@H]2CN(Cc3ccsc3)[C@@H](Cc3ccccc3)CN2C1	57.45
Cc1nnsc1C(=O)NCCNS(=O)(=O)c1cccs1	-32.34
CN(C)c1nccc(C2CCN(C3CCCCC3O)CC2)n1 (configuration not stated)	-26.39
CC(O)CNc1nc(-c2cccnc2)nc2c1CCC2 (configuration not stated)	12.92
O=C(O)c1ccc(CN2CCCC(Cc3ccn[nH]3)C2)cc1 (configuration not stated)	18.19
Cn1ncc2c(N3CCCN(C(=O)c4ccsc4)CC3)ncnc21	16.86
CCC1CNCc2cc3c(C)ccc(C)c3nc2O1 (configuration not stated)	61.63
Cc1cc(CN2CCCC2c2noc(C3CC3)n2)c2ccccc2n1 (configuration not stated)	12.61
CCN(CC1CCCN(CCc2cccc(OC)c2)C1)C(=O)CCSC (configuration not stated)	-29.92
CSCCCNC(=O)C(c1ccccc1C)N(C)C (configuration not stated)	37.97
CC(=O)N1CCCC1c1ccc(Br)cn1 (configuration not stated)	-5.926
O=C(CCn1nc(C(F)(F)F)c(Cl)c1C1CC1)NN1CCOCC1	6.641
Cc1nc(C2CCCNC2)nc2c1CCCN2Cc1ccccn1.Cl.Cl (configuration not stated)	10.21
O=C(C1CC1)N1CCC2(CCCN2Cc2ccc(F)cc2)CC1.O=C(O)C(F)(F)F	3.548
COCC1c2c(cnn2C)CCN1Cc1ccsc1 (configuration not stated)	24.96
Cc1ccc(NC(=O)N2CCN(Cc3ccccn3)CC2)cc1Cl	-19.48
COCc1nc2cc(NCc3ncc[nH]3)ccc2o1	107.7
